# From PubChem
# MOR-DOR inv ag: inverse agonists of human mu-delta opioid receptor heterodimerization. inhibition, % at 9.3 µM. hit rate 0.21% among 340,000. AID 504357. cell-based MOR-DOR heterodimer luminescence, inverse agonism. P35372+P41143; in the data active = inhibition above about 22%, passing the limit was not always enough;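 also: 0% = cells with DMSO and 100% = wells without cells with DMSO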
# HTR5A ag: activates human HTR5A in OPRM1-OPRD1 agonist counter-screen; P47898; HTR5A agonist assay, luminescence, cell-based; activation, % at 9.3 µM; hit rate 0.61% among 340,000; AID 504692; in the data active = activation mostly above about 9.5%, no sharp cut-off; inactive = mostly below about 7.6%;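 also: 0% = cells with vehicle only and 100% = reference agonist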
# Target sequence (P47898 whole entry, looked up): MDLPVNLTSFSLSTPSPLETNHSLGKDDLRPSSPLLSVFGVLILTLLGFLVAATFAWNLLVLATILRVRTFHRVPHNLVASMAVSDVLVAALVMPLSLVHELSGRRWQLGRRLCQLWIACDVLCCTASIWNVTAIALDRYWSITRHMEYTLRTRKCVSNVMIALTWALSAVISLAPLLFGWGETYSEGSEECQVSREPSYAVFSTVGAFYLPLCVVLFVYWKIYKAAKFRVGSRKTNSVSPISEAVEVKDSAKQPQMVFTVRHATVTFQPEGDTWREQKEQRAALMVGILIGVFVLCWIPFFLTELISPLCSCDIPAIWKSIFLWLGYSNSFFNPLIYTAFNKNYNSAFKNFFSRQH
# V-ATPase pHluor: regulators of yeast V-ATPase proton transport; response, % at 10 µM; hit rate 0.37% among 350,000; AID 504577; S. cerevisiae, pHLuorin cytosolic pH fluorescence; in the data active = response mostly above about 7.3%, no sharp cut-off; inactive = mostly below about 5.4%; also: actives read high
# OPRM1-OPRD1 ag: agonists of human mu-delta opioid receptor heterodimerization; P35372+P41143; cells, OPRM1-OPRD1 heterodimerization, luminescence; activation, % at 9.3 µM; hit rate 0.3% among 340,000; in the data active = activation above about 18%;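 also: 0% = vehicle-treated cells and 100% = reference agonist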
# MIN6 prolif-1: inducers of beta-cell replication in MIN6 cells; MIN6 cells proliferation, ATPlite luminescence, 48 h; cells starved in 0.2% serum; 100% = growth in 10% serum; proliferation, % at 10 µM; hit rate 0.29% among 330,000; AID 2380;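 active = compounds whose signal lies at least 3.5 SD above the mean of all wells on their plate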;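 also: 0% = DMSO-treated cells in low-serum medium and 100% = 10% serum control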
# HTR5A inv ctr: counter-screen for OPRM1-OPRD1 inverse agonists: human HTR5A inverse agonism; hit rate 0.083% among 340,000; inhibition, % at 9.3 µM; AID 504634; HTR5A cell line, luminescence; P47898; in the data active = inhibition mostly above about 23%, no sharp cut-off; inactive = mostly below about 18%;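 also: 0% = cells with DMSO and 100% = no-cell wells with DMSO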
# MIN6 prolif-2: confirmation of inducers of beta-cell replication in MIN6 cells; MIN6 beta-cell proliferation, ATPlite luminescence, 48 h; cells kept in 0.2% serum; scaled between 0.2% and 10% serum; shares compounds with MIN6 prolif-1; proliferation increase, % at 50 µM; 920 tested, under 10 active;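 active = proliferation increase above 40% at any of the four tested concentrations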
# * marks the source's active call; other numbers are inactive results; . = not tested or not shown. Sampled rows, rich in hits. Any-hit rate of the full collection: about 1.7%.
SMILES,MOR-DOR inv ag,HTR5A ag,V-ATPase pHluor,OPRM1-OPRD1 ag,MIN6 prolif-1,HTR5A inv ctr,MIN6 prolif-2
CCOc1ccccc1N1CCN(Cc2cn[nH]c2-c2ccc(F)cc2)CC1,1,14*,-2,0,-1,-14,.
COCOCCn1cc(CN2CCS(=O)(=O)N(Cc3ccc(-c4ccc(OC)nc4)cc3)C(C(C)C)C2=O)nn1 (stereo not drawn),.,.,-1,.,.,.,.
CS(=O)(=O)N1CCCC(C(=O)NCCN2CCC(Cc3ccccc3)CC2)C1 (stereo not drawn),-8,0,0,2,5.4*,20,-5
CCc1nc2ccccc2n1CC(O)COCC1CC=CCC1 (stereo not drawn),5,0,-2,-1,12*,-10,-3
COc1cccc(C=O)c1OCCCOc1cccc2cccnc12,17,3,-1,-3,-3,-10,.
Cc1cc(C(=O)OCC(=O)N(C)c2c(N)n(Cc3ccccc3)c(=O)[nH]c2=O)c(C)n1-c1ccccc1,16,-1,2,-4,-3,1,.
COc1cccc(/C=C(\C)C(=O)c2c(C)cc(C)[nH]c2=O)c1OC,10,0,-2,-2,0,-1,.
CC(=O)Nc1ccc(CN2CCCCCC2)cc1,7,-3,-4,-1,5.5*,10,2
COCCC(=O)Nc1ccc2c(c1)CN(C(=O)CCSC)CC2,19,5,2,-4,-4,-1,.
CSc1nc(N(C)C)nc(N2CC(=O)N(CCNS(=O)(=O)c3ccc(C)cc3)C2=N)n1,-6,2,0,1,0,-33,.
Cc1ccc(CNC(=O)COC(=O)c2ccc(S(=O)(=O)N3CCCCCC3)cc2)cc1,-19,3,-7,3,-1,-22,.
O=C(Cc1ccc(NS(=O)(=O)c2cccc(C(F)(F)F)c2)cc1)NCCN1CCOCC1,6,5,-4,-1,6,-14,.
CC(=O)c1ccc(OCC(=O)NC2CCS(=O)(=O)C2)cc1 (stereo not drawn),-17,2,0,3,5.0*,-6,0
COc1cc(/C=C/c2[nH]c(=O)[nH]c(=O)c2[N+](=O)[O-])cc(OC)c1O,3,-2,-3,-1,5.7*,7,-4
C=CCn1c(-c2cccc(OC)c2)nc2nc3ccccc3nc21,22,-1,-3,-4,9.1*,-20,-3
COCCn1c(SCC(=O)c2ccccc2)nc2ccccc2c1=O,.,.,-4,.,7.8*,.,-6
Cc1[nH]c2ccccc2c1C(=O)CN1C(=O)NC2(CC(C)CC(C)(C)C2)C1=O (stereo not drawn),-3,8,1,1,-1,-9,.
CC(Sc1nnc(CN2CCCC2)n1Cc1ccccc1)C(=O)Nc1ccc(F)c(F)c1F (stereo not drawn),-19,0,-4,5,.,11,.
Cc1cc(Cl)ccc1N(CC(=O)NCc1ccccc1)S(C)(=O)=O,-5,-3,2,1,-3,10,.
COc1ccc(CN2C(=O)C(C)Nc3ncnc(N4CCN(c5ccccn5)CC4)c32)cc1 (stereo not drawn),70*,-22,-6,-12,-3,63*,.
CCn1c(SCC(=O)N=Nc2c(O)[nH]c3ccccc23)nc2ccccc21,1,-2,3,0,0.0*,-23,-6
Cc1ccc(NC(=O)CSCc2ccco2)cc1,15,0,-1,-3,-2,0,.
CC(NC(=O)OC(C)(C)C)C(=O)Oc1cc2oc(=O)cc(-c3ccccc3)c2cc1Cl (stereo not drawn),3,0,6,-1,5.9*,-2,-6
CCN(CCn1cccn1)Cc1nc(-c2ccc(OC)cc2)no1,-9,-3,1,2,7.2*,8,-2
C#Cc1cccc(C(=O)N2CCCC(Nc3cccc(F)c3)C2)c1 (stereo not drawn),17,-3,-3,-2,-2,4,.
SMILES,MOR-DOR inv ag,HTR5A ag,V-ATPase pHluor,OPRM1-OPRD1 ag,MIN6 prolif-1,HTR5A inv ctr,MIN6 prolif-2
CCOC(=O)C1CCCN(C2CC(=O)N(c3ccc(N4C(=O)CC(N5CCCC(C(=O)OCC)C5)C4=O)cc3)C2=O)C1 (stereo not drawn),-2,-5,1,0,9.5*,12,-1
CCOc1ccccc1N(CC(=O)NCCc1ccc(OC)c(OC)c1)S(=O)(=O)c1ccccc1,-6,5,7,1,7.1*,4,-1
COc1cc(OC)cc(-c2nc(-c3cccs3)no2)c1,6,1,0,-1,7.7*,-2,1
COC(=O)c1c(NC(=S)NN2CCN(C)CC2)sc2c1CCC(C)C2 (stereo not drawn),-45,10,2,9,-7,-21,.
CCC(NC(C)C)C(O)c1ccc(O)c2[nH]c(=O)ccc12 (stereo not drawn),3,-7,1,-1,19*,-55,0
CN(CCCN1CCCCC1)C(=O)c1cc(COc2ccc(F)cc2F)on1,14,7,-2,-3,4,7,.
O=C(c1ccccc1O)N1N=C(c2ccccc2)CC1(O)C(F)(F)F (stereo not drawn),-30,1,0,4,3,21,.
CCc1ccc2c(c1)C(=O)c1ccccc1C2=O,-39,4,1,5,0,-12,.
O=C1NC[C@H](c2ccccc2)OC(=O)[C@H](Cc2ccc(F)cc2)C/C=C\C[C@@H]1CC(=O)N(CCO)Cc1ccccc1,18,3,1,-4,-3,-1,.
CCOC(=O)c1c(C)c2c(=O)[nH]cnc2n1-c1ccccc1,7,6,-2,-1,9.8*,-22,12
CC(C)CCNC(=O)C1CCN(Cc2cccc(OCc3ccccc3)c2)CC1,-19,0,-6,3,-3,10,.
COC(=O)N1C(=O)[C@@](CC(C)C)(c2ccccc2)N1C(=O)OC,.,.,.,.,17*,.,-6
CCC(=O)N1N=C(c2ccccc2)CC1c1ccc([N+](=O)[O-])cc1 (stereo not drawn),-2,-1,1,0,7.3*,16,-6
CC(C)CC(C(=O)NC1CCCCC1)N(Cc1cccs1)C(=O)c1snc(C(N)=O)c1N (stereo not drawn),-16,9,3,3,7.1*,-21,-6
O=C(Cn1cc2c(n1)CCCCC2)NCc1ccccn1,18,-1,-2,-4,12*,3,-3
CCC(=O)N1CCc2cc(Br)cc(S(=O)(=O)CCC(=O)NCC3CCCO3)c21 (stereo not drawn),-11,7,0,2,-2,-4,.
CN(C)S(=O)(=O)c1cccc(NC(=O)COc2ccccc2C(=O)NCc2ccccc2)c1,0,-2,-2,0,13*,5,-6
O=C(Cc1ccccc1)Nc1ccccc1Sc1ccccc1,-28,1,2,5,-2,17,.
CCOc1ccccc1C(=O)Nc1cccc2cccnc12,15,-1,-4,-3,-4,5,.
C=CCOc1ccc(-c2nc3c(c(=O)[nH]c(=O)n3CCCC)n2C)cc1OC,18,2,-2,-4,12*,-5,2
CN1CCN(c2ccccc2NC(=O)c2ccc(-c3ccc(Cl)c(Cl)c3)o2)CC1,-68,0,3,12,-7,-2,.
